KCNQ2 enhance – KCNQ2 (rat) channel potentiation; AID 2239; 310,000 compounds, 0.54% hits; B-score at 10 µM; CHO-K1 KCNQ2, FluxOR thallium flux fluorescence; hits give high values; O88943;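 active = fluorescence ratio B-score at least 3 SD of library B-scores, with initial fluorescence B-score within 3 of them, cut at about 5.3 in these data; same plate scores as AID 2156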;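 also: B-score of peak minus minimum over baseline fluorescence ratio after K+ and Tl+ stimulus; positive B-score means potentiation of KCNQ2 with more thallium influx and brighter signal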
KCNQ2 block – inhibitors of rat KCNQ2 potassium channel | O88943 | CHO-K1 KCNQ2, FluxOR thallium flux, 20 min; hits give low values | B-score at 10 µM | 310,000 compounds, 1.1% hits | AID 2156;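 active = fluorescence ratio B-score at most minus 3 library SDs, with starting brightness B-score within 2 library SDs, cut at about -5.5 in these data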
Kir21 confirm – confirmation of mouse Kir2.1 potassium channel inhibitors; Tl flux remaining, % of negative control (hits give low values), % at 10 µM; shares compounds with KCNQ2 enhance; Kir2.1-expressing cells, FluxOR thallium flux fluorescence; hits give low values; 2,300 compounds, 41% hits;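 active = Primary-screen hit whose thallium flux fell at least 3 control SD below untreated wells in both duplicates, with normal baseline fluorescence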;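 also: 0% = blank wells without stimulus and 100% = stimulated no-compound controls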
Target sequence (P35561 whole entry, looked up): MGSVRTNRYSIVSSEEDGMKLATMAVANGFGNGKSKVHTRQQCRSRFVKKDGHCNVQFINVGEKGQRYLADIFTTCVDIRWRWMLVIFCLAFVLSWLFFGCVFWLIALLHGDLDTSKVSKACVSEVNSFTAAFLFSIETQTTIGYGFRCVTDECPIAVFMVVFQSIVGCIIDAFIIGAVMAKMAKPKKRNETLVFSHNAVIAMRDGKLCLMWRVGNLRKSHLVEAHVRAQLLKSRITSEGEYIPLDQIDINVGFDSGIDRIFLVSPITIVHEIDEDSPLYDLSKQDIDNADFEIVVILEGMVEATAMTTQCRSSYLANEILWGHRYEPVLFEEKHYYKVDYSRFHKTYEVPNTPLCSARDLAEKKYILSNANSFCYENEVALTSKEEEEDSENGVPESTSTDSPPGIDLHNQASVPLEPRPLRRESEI
HEK293 Tl flux – parental HEK293 activity in Kir2.1 inhibitor counter-screen | shares compounds with KCNQ2 enhance | parental HEK293 cells, FluxOR thallium flux fluorescence; 0% = unstimulated blank wells | FluxOR signal as % of negative control (100 = no effect), % at 10 µM | 2,300 compounds, 19% hits;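 active = dye signal at least 3 control SD above or below untreated wells in both duplicates, raw fluorescence within 3, either direction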;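 also: percent is based on the flux ratio of peak minus minimum fluorescence over baseline F0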
CHO-K1 Tl ctr – counter-screen for KCNQ2 potentiators: effect in parental CHO-K1 cells; shares compounds with KCNQ2 enhance; FluxOR thallium flux fluorescence; zero = vehicle mean+3SD, 100% = vehicle-minus-blank window; activity increase over 3SD of controls, % at 10 µM; 1,200 compounds, 43% hits; AID 2282;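 active = signal rise of at least 3 SD above the untreated control mean, in both duplicate wells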;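 also: counter screen of KCNQ2 potentiator hits so any rise reflects channel-independent effects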
KCNQ1 sel pot – tests whether KCNQ2 potentiators also act on human KCNQ1; AID 2283; 1,200 compounds, 28% hits; CHO KCNQ1 stable, FluxOR thallium flux fluorescence; beyond 3SD, as % of vehicle-control signal; shares compounds with KCNQ2 enhance; activation over 3SD threshold, % at 10 µM;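 active = fluorescence ratio rise of at least 3 SD of vehicle wells above their mean, in both replicate wells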;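 also: 0% = vehicle mean plus 3 SD and 100% = vehicle minus unstimulated blank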
KCNQ2 pot conf – confirmation of rat KCNQ2 potassium channel potentiators. shares compounds with KCNQ2 enhance. CHO-KCNQ2 cells, FluxOR thallium flux fluorescence. potentiation, less the hit threshold, % at 10 µM. 1,200 compounds, 68% hits. AID 2287;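 active = fluorescence ratio rising 3 SD or more over the vehicle control mean in both replicates, plus primary screen hit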;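 also: peak minus minimum thallium fluorescence divided by baseline after K/Tl stimulus; 0% = vehicle mean plus 3 SD and 100% = vehicle minus unstimulated blank difference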
Kir2-1 sel – selectivity of KCNQ2 potentiators: effect on mouse Kir2.1; shares compounds with KCNQ2 enhance; HEK293 Kir2.1, FluxOR thallium flux fluorescence; activity over 3SD threshold, % at 10 µM; 1,200 compounds, 2% hits; AID 2345;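 active = fluorescence ratio rise of at least 3 SD above the vehicle-control mean, seen in both replicates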;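 also: 0% = vehicle mean plus 3 SD and 100% = vehicle minus no-stimulus blank window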
KCNQ2 W236L MoA – rat KCNQ2 W236L mutant potentiation by KCNQ2 potentiators; CHO KCNQ2-W236L, automated patch clamp current; 940 compounds, 10% hits; current increase over 3SD of negative controls (%), hits give high values, % at 25 µM; AID 2558; shares compounds with KCNQ2 enhance;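 active = current increase at least 3 SD of the untreated controls above them in both duplicate recordings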
The depositor's hits bear a star; i = inactive; · = no result given. A selection: hits, their analogues and other compounds. The true share with any hit is near 1.6%.

SMILES	KCNQ2 enhance	KCNQ2 block	Kir21 confirm	HEK293 Tl flux	others
Cn1c(SCc2cc(=O)n3cc(Br)ccc3n2)nnc1C1COc2ccccc2O1 (centres undefined)	0.08	i	·	·
CC[C@@H](C)C(N)c1cn([C@@H](CCC(=O)O)C(=O)N2CCNCC2)nn1 (some centres undefined)	0.08	i	·	·
CC(NCCC(Cc1ccccc1)c1ccco1)c1ccccc1 (centres undefined)	·	i	39.0%*	i
Cc1c(C(=O)NC2CCN(Cc3ccccc3)C2)oc2ccc(Br)cc12 (centres undefined)	·	i	59.5%*	i
COc1ccccc1-n1c(-c2ccccc2)c[n+]2c1CCc1ccccc1-2	·	i	·	·
O=C(Cc1ccccc1)N/N=C/c1ccc2cccc(O)c2n1	·	i	·	·
CCOC(=O)c1cnc2c(C)cccc2c1NCCc1ccc(OC)c(OC)c1	·	i	i	i
COc1ccccc1-c1ccc2nnc(SC)n2n1	0.34	i	·	·
CC(C)(C)c1ccc(Oc2ccc(N)cn2)cc1	11.9*	i	i	67.5%*	CHO-K1 Tl ctr=64.9*;KCNQ1 sel pot=-19.1;KCNQ2 pot conf=73.3*;Kir2-1 sel=-34.0;KCNQ2 W236L MoA=i
CCOC(=O)c1c(NS(C)(=O)=O)sc2c1CCC(C)C2 (centres undefined)	2.19	i	i	178.0%*
COc1cc(NC(=S)N2CCCCC2C)c(OC)cc1Cl (centres undefined)	·	i	·	·
O=C(Oc1c(Cl)cc(Cl)c2cccnc12)c1cccs1	10.8*	i	i	i	CHO-K1 Tl ctr=-5.0;KCNQ1 sel pot=-37.5;KCNQ2 pot conf=-33.5;Kir2-1 sel=-41.5
CCOC(=O)c1cc(C(=O)OCC)c(=O)[nH]c1N1CCCC1	0.52	i	·	·
O=C(CN1C(=O)C2CC=CCC2C1=O)Nc1ccc(S(=O)(=O)NC2=NCCCCC2)cc1 (centres undefined)	0.42	i	·	·
CC(NC(=O)c1ccc2c(c1)C(=O)N(Cc1cccnc1)C2=O)c1ccccc1 (centres undefined)	·	i	·	·
CC(C)(c1ccccc1)c1ccc(OCCCNCCO)cc1	1.02	i	28.0%*	i
CC(=O)Nc1ccc(NC(=O)c2ccco2)cc1	0.17	i	·	·
CCCC(=O)NC(Nc1cccc(C(F)(F)F)c1)C(Cl)(Cl)Cl (centres undefined)	·	i	·	·
CCC(C)Sc1cccc(-c2nc3ccc(C)cn3c2NCc2ccccc2)c1 (centres undefined)	·	i	·	·
COCCN(C(=O)COC(=O)c1c(NC(C)=O)sc(C)c1C)c1c(N)n(Cc2ccccc2)c(=O)[nH]c1=O	·	i	·	·
COc1cccc(C(=O)N2CCCN(C)CC2)c1OC	·	i	·	·
CCCOc1cccc(C2C(C(=O)c3cccs3)=C(O)C(=O)N2CCN2CCOCC2)c1 (centres undefined)	0.29	i	·	·
COC(=O)CSc1nc2c(c(-c3ccco3)c1C#N)CCCC2	11.3*	i	i	i	CHO-K1 Tl ctr=7.8*;KCNQ1 sel pot=-35.0;KCNQ2 pot conf=27.8*;Kir2-1 sel=-36.4;KCNQ2 W236L MoA=i
CCOc1ccc(S(=O)(=O)N2CCN(Cc3ccc4c(c3)OCO4)CC2)cc1C	·	i	·	·
COC(=O)C1CCN(CC(=O)Nc2ccc(OC)c(Cl)c2)CC1	0.05	i	·	·
SMILES	KCNQ2 enhance	KCNQ2 block	Kir21 confirm	HEK293 Tl flux	others
O=[N+]([O-])c1ccc(O)c2ncccc12	8.73*	i	i	i	CHO-K1 Tl ctr=36.1*;KCNQ1 sel pot=-4.9;KCNQ2 pot conf=33.6*;Kir2-1 sel=-25.9;KCNQ2 W236L MoA=i
Cc1cccc(NC(=O)CSc2ncnc3sc(C)c(C)c23)n1	0.74	i	·	·
Cc1cc(=O)oc2cc(OC(=O)c3ccco3)ccc12	0.19	i	i	i
O=C(N/C(=C\c1ccco1)C(=O)N1CCOCC1)c1ccc([N+](=O)[O-])cc1	0.26	i	·	·
O=C(O)CCn1c(SCc2ccccc2)nc2ccccc21	0.07	i	·	·
COc1ccc(CNC(=O)C(C#N)c2nc3ccccc3nc2N2CCCC2)cc1 (centres undefined)	·	i	·	·
Cc1cc(C)cc(NS(=O)(=O)c2ccc(-c3cnc(C4CC4)o3)cc2)c1	·	i	·	·
CCCOc1ccc(C(CC(=O)O)NC(=O)c2sc3ccccc3c2Cl)cc1 (centres undefined)	0.21	i	·	·
Fc1ccc(C(CCNCc2ccccn2)c2ccc(Cl)cc2)cc1 (centres undefined)	·	i	33.5%*	i
Cc1nc(NC(=O)CSc2nnc(Cn3nnc4ccccc43)n2C)sc1C	0.66	i	·	·
Cc1ccc(N/C=C/C(=O)C(C)(C)C)c(O)c1	8.34*	i	i	i	CHO-K1 Tl ctr=-1.1;KCNQ1 sel pot=2.9*;KCNQ2 pot conf=8.3*;Kir2-1 sel=-21.0;KCNQ2 W236L MoA=i
Cc1ccc(C2=Nc3ccccc3SC(c3cccc([N+](=O)[O-])c3)C2)cc1 (centres undefined)	·	i	·	·
Cc1nn(C)c(C(=O)NC(=S)Nc2ccc([N+](=O)[O-])cc2)c1Cl	8.44*	i	i	132.5%*	CHO-K1 Tl ctr=-19.3;KCNQ1 sel pot=-9.4;KCNQ2 pot conf=0.7*;Kir2-1 sel=-28.2;KCNQ2 W236L MoA=i
Cc1ccc(C)c(N2CCN(S(=O)(=O)c3c(C(=O)N4CCCCC4)c(C)n(C)c3C)CC2)c1	·	i	·	·
CCOc1ccccc1CNn1cnnc1	1.53	i	·	·
C/C(Cc1ccccc1)=N\NC(=O)c1ccc(F)cc1	2.84	i	·	·
CCCCCC(=O)NC(=S)Nc1cccc(-c2nc3ncccc3o2)c1	0.28	i	·	·
CCOC(=O)C1CCN(S(=O)(=O)c2ccc(C(C)(C)C)cc2)CC1	·	i	·	·
COc1cc(/C=N/NC(=O)c2ccccc2O)ccc1OC(=O)CC1SC(=O)NC1=O (centres undefined)	0.76	i	·	·
c1ccc(CSc2nnc(-c3cccs3)n2Cc2ccco2)cc1	-6.01	-6.01*	65.0%*	i
CCOc1cc2[nH]c(=S)n(CCOC)c(=O)c2cc1OCC	0.16	i	·	·
O=C(Nc1ccc2c(c1)OCO2)C(c1ccccc1)N1CCCCC1 (centres undefined)	·	i	·	·
CC(=O)CSc1ncnc2sc3c(c12)CCC(C)C3 (centres undefined)	15.1*	i	i	455.0%*	CHO-K1 Tl ctr=1.6*;KCNQ1 sel pot=-2.1;KCNQ2 pot conf=93.3*;Kir2-1 sel=-0.2;KCNQ2 W236L MoA=i
COc1ccccc1C1(CCNC(C)c2cccs2)CCOC(C(C)C)C1 (centres undefined)	0.28	i	40.5%*	72.5%*
COC(=O)c1ccc(Oc2nc(NC(C)C)nc(N(C)C)n2)cc1	10.6*	i	i	i	CHO-K1 Tl ctr=-16.5;KCNQ1 sel pot=-12.5;KCNQ2 pot conf=-25.7;Kir2-1 sel=-32.0
CN(c1ccc(OCC(=O)Nc2nc3ccccc3s2)cc1)S(=O)(=O)c1ccccc1	·	i	·	·
